Laboratory results reported in paper PMC7862700, “An all-to-all approach to the identification of sequence-specific readers for epigenetic DNA modifications on cytosine”.

Experiments:
Test in all cases: DAPPL (digital affinity profiling via proximity ligation, sequencing); 10 mM Tris-HCl pH 7.5, 50 mM NaCl, 1 mM DTT, 4% glycerol, room temperature, 30 min; GST-TFs on glutathione beads, 16-mer random dsDNA library, 0.1% formaldehyde crosslink after washing; high values mean tight binding
[1] = target: T1, FEV (Homo sapiens, UniProt Q99581 1-238); details: protein: recombinant; tags: N-terminal GST; dsDNA, one strand shown
T1 sequence: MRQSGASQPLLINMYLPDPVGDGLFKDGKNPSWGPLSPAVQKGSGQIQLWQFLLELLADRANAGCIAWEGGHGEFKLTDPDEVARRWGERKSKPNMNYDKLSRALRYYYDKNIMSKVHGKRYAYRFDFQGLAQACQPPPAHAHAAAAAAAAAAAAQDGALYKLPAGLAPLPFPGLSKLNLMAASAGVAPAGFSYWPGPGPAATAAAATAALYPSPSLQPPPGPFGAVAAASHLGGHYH
Procedure, shortened: (§1)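 A tag-only sample was pooled with DNA-barcoded human transcription factors that had been expressed in yeast as GST fusions and captured on glutathione beads. The pools were incubated for 30 min at room temperature with 200 nmole of a random double-stranded 16-mer DNA library in Tris/NaCl/DTT/glycerol buffer, then washed, crosslinked with 0.1% formaldehyde, proximity-ligated (BsaI/T4 ligase, 1 h, 37 °C), PCR-amplified and sequenced on an Illumina NextSeq500. Binding signal is each hexamer's read frequency for a factor divided by its frequency for the tag-only sample.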

[2] = target: ETV5 (Homo sapiens, UniProt P41161 1-510); details: protein: recombinant; tags: N-terminal GST; dsDNA, one strand shown
Sequence of ETV5 (P41161 whole entry): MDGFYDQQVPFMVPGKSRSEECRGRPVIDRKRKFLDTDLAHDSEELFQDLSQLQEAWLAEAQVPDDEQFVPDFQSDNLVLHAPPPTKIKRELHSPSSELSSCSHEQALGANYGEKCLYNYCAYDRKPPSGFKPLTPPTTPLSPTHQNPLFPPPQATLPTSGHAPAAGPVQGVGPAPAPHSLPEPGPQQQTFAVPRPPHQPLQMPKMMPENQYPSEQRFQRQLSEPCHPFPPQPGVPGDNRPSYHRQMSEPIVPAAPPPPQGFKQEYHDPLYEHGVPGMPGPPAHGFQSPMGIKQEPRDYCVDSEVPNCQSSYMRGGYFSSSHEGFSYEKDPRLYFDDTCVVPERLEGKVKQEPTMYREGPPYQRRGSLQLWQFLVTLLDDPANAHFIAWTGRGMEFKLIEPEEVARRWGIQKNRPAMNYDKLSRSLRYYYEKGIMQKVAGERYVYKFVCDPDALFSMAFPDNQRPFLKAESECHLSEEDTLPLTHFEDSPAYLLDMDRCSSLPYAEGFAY
Procedure, shortened: as §1

[3] = target: HSF1 (Homo sapiens, UniProt Q00613 1-529); details: protein: recombinant; tags: N-terminal GST; chain copies: 3; dsDNA, one strand shown
Sequence of HSF1 (Q00613 whole entry): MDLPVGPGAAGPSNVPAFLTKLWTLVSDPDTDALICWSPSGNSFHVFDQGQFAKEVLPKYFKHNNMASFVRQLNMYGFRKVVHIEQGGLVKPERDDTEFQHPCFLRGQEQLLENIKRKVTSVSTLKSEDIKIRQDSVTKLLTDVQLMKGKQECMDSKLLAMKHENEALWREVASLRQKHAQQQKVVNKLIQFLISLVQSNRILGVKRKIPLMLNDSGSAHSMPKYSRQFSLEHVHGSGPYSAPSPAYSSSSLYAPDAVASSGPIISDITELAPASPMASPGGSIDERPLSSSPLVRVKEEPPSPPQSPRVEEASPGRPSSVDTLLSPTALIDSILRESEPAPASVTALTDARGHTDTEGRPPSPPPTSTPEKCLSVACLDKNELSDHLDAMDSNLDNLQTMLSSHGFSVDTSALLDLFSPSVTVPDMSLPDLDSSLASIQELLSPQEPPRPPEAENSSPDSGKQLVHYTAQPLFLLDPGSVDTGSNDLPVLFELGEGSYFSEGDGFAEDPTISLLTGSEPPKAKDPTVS
Procedure, shortened: as §1

[4] = target: T2, SPIC (Homo sapiens, UniProt Q8N5J4 1-248); details: protein: recombinant; tags: N-terminal GST; dsDNA, one strand shown
T2 sequence: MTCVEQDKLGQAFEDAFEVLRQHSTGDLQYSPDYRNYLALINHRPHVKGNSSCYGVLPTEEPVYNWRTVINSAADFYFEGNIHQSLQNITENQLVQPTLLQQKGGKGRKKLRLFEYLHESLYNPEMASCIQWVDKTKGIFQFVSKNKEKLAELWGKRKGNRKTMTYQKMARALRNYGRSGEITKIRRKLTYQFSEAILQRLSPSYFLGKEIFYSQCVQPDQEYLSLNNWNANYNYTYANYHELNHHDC
Procedure, shortened: as §1

[5] = target: ELF4 (Homo sapiens, UniProt Q99607 1-663); details: protein: recombinant; tags: N-terminal GST; dsDNA, one strand shown
Sequence of ELF4 (Q99607 whole entry): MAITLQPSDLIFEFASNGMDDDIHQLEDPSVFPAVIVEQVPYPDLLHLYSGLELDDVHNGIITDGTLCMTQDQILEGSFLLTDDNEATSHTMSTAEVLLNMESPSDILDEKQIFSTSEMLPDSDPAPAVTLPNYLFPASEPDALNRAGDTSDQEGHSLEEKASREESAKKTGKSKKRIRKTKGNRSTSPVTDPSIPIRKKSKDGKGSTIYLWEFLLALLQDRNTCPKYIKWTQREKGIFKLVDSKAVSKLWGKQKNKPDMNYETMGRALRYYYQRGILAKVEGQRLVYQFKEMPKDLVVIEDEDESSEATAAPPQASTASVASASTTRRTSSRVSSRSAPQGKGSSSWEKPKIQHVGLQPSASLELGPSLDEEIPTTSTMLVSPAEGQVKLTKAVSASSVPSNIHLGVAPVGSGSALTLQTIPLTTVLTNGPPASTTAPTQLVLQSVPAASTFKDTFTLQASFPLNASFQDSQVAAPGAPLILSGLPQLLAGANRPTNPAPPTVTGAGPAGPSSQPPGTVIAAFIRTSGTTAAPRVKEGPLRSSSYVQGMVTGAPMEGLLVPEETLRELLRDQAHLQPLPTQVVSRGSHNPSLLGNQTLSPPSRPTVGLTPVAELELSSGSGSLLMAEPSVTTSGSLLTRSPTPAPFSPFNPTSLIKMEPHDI
Procedure, shortened: as §1

[6] = target: T3, ELK4 (Homo sapiens, UniProt P28324-2 1-405); details: protein: recombinant; tags: N-terminal GST; dsDNA, one strand shown
T3 sequence: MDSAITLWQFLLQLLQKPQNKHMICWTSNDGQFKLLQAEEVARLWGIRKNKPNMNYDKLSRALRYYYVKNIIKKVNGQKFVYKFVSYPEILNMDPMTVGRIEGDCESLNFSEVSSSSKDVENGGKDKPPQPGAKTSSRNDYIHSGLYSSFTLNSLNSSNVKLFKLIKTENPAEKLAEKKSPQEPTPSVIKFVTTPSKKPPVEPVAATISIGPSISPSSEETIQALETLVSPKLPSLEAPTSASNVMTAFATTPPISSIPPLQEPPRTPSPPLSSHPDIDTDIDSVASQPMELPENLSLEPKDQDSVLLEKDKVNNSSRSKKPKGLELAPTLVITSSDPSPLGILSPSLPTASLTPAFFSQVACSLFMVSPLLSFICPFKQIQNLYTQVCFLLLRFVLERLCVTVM
Procedure, shortened: as §1

[7] = target: T4, ETV2 (Homo sapiens, UniProt O00321 1-342); details: protein: recombinant; tags: N-terminal GST; dsDNA, one strand shown
T4 sequence: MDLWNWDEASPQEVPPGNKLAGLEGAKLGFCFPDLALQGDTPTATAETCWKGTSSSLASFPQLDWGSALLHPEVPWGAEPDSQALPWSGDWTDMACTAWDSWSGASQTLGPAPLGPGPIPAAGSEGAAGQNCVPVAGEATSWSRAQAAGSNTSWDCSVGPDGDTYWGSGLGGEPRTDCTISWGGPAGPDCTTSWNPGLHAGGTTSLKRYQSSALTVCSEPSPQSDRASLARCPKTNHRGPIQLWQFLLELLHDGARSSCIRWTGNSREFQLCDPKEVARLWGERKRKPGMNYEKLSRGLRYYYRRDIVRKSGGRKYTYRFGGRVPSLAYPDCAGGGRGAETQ
Procedure, shortened: as §1

[8] = target: T5, ELF3 (Homo sapiens, UniProt P78545 1-371); details: protein: recombinant; tags: N-terminal GST; dsDNA, one strand shown
T5 sequence: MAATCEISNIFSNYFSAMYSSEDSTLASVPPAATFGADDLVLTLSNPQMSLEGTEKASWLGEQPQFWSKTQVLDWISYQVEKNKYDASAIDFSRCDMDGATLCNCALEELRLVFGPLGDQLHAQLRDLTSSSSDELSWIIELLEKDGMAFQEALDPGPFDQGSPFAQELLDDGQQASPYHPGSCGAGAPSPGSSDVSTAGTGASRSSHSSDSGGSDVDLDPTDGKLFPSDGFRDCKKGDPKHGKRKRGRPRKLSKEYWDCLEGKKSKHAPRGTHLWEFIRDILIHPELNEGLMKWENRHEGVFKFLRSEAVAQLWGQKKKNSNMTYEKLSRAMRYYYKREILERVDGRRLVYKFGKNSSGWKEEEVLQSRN
Procedure, shortened: as §1

[9] = target: CRX (Homo sapiens, UniProt O43186 1-299); details: protein: recombinant; tags: N-terminal GST; dsDNA, one strand shown
Sequence of CRX (O43186 whole entry): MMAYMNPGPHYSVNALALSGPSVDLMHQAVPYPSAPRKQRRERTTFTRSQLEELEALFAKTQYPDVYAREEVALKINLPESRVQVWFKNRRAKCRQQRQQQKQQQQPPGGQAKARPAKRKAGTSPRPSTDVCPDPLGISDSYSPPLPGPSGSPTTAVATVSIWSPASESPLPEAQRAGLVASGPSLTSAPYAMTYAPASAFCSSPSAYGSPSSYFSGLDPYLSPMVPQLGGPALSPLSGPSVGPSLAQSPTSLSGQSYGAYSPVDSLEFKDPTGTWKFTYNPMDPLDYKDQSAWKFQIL
Procedure, shortened: as §1

[10] = target: ETV1 (Homo sapiens, UniProt P50549 1-477); details: protein: recombinant; tags: N-terminal GST; dsDNA, one strand shown
Sequence of ETV1 (P50549 whole entry): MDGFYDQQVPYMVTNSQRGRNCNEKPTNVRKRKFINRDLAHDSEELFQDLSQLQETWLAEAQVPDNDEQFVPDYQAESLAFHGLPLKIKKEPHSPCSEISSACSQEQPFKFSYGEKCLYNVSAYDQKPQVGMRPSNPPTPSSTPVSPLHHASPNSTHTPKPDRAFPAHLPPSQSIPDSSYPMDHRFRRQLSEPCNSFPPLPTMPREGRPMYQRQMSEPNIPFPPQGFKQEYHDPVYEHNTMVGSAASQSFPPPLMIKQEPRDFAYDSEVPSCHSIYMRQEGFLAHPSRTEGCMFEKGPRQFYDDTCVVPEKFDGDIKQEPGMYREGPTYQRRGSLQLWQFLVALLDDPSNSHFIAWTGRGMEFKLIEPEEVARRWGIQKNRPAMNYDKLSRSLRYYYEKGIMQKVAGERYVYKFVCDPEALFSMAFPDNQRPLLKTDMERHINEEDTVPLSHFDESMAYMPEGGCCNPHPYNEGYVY
Procedure, shortened: as §1

[11] = target: T6, ERF (Homo sapiens, UniProt P50548 1-548); details: protein: recombinant; tags: N-terminal GST; dsDNA, one strand shown
T6 sequence: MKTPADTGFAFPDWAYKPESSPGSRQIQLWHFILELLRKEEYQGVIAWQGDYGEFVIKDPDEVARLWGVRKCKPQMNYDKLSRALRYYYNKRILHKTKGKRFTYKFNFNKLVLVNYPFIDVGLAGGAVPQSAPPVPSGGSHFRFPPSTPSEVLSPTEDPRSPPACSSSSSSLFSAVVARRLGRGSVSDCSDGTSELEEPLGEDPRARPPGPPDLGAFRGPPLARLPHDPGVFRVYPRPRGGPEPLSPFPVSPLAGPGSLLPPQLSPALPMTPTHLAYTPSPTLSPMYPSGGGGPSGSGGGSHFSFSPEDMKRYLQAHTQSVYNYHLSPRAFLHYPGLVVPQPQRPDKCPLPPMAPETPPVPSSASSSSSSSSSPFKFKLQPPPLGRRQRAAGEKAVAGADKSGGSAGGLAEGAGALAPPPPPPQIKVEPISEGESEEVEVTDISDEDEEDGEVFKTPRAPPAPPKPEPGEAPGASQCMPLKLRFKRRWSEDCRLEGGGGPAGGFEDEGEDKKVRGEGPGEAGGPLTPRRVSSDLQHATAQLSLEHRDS
Procedure, shortened: as §1

[12] = target: T7, ETV3L (Homo sapiens, UniProt Q6ZN32 1-361); details: protein: recombinant; tags: N-terminal GST; dsDNA, one strand shown
T7 sequence: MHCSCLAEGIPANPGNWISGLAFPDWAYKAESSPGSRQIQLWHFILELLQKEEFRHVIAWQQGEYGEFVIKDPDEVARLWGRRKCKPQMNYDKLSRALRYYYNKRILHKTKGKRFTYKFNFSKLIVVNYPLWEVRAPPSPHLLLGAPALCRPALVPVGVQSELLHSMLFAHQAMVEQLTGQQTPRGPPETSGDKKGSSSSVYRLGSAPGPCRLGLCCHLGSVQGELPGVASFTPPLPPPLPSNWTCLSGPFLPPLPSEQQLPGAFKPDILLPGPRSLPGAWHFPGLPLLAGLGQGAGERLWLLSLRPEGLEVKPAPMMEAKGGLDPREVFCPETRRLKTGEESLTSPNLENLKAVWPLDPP
Procedure, shortened: as §1

[13] = target: T8, ETS2 (Homo sapiens, UniProt P15036 1-469); details: protein: recombinant; tags: N-terminal GST; dsDNA, one strand shown
T8 sequence: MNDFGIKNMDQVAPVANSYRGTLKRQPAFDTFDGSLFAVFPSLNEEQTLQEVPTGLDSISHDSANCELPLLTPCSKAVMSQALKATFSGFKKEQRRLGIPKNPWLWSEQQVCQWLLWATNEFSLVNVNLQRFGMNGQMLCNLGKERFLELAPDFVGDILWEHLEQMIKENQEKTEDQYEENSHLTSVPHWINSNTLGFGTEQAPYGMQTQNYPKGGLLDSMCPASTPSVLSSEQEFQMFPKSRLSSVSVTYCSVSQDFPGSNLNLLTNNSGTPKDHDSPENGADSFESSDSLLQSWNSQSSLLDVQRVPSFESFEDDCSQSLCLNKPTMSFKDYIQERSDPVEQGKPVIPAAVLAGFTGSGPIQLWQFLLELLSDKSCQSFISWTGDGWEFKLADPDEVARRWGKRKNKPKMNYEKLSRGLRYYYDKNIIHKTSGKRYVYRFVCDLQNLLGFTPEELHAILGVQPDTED
Procedure, shortened: as §1

[14] = target: T9, SPDEF (Homo sapiens, UniProt O95238 1-335); details: protein: recombinant; tags: N-terminal GST; dsDNA, one strand shown
T9 sequence: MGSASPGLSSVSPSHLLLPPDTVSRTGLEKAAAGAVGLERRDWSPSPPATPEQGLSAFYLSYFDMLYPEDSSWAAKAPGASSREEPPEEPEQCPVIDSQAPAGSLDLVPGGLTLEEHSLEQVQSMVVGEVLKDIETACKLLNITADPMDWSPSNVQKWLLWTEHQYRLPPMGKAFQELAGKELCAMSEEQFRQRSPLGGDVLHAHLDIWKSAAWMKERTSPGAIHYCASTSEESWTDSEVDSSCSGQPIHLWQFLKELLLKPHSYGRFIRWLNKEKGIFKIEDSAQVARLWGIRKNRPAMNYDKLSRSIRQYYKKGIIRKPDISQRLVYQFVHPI
Procedure, shortened: as §1

[15] = target: T10, ETV7 (Homo sapiens, UniProt Q9Y603 1-341); details: protein: recombinant; tags: N-terminal GST; dsDNA, one strand shown
T10 sequence: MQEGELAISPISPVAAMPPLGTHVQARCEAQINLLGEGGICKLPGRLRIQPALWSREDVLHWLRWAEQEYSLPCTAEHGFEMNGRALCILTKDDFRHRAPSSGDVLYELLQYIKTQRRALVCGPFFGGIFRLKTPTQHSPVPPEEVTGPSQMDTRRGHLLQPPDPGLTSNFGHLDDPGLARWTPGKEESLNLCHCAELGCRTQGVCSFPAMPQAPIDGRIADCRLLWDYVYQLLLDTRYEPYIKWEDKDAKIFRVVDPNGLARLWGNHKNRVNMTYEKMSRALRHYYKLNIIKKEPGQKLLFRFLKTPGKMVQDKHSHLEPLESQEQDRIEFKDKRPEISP
Procedure, shortened: as §1

[16] = target: T11, ELF5 (Homo sapiens, UniProt Q9UKW6-2 1-255); details: protein: recombinant; tags: N-terminal GST; dsDNA, one strand shown
T11 sequence: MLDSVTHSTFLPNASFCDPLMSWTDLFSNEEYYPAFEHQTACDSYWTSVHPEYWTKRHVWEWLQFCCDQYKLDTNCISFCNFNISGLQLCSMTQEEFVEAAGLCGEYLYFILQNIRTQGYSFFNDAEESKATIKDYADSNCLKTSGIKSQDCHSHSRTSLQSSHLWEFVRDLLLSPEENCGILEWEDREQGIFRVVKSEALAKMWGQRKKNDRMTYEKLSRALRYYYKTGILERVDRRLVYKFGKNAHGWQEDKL
Procedure, shortened: as §1

[17] = target: T12, ETV3 (Homo sapiens, UniProt P41162-2 1-143); details: protein: recombinant; tags: N-terminal GST; dsDNA, one strand shown
T12 sequence: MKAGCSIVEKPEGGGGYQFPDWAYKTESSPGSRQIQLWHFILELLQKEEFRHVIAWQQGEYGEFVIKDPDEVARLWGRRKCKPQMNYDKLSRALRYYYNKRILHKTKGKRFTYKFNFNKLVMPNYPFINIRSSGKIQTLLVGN
Procedure, shortened: as §1

[18] = target: ETV6 (Homo sapiens, UniProt P41212 1-452); details: protein: recombinant; tags: N-terminal GST; dsDNA, one strand shown
Sequence of ETV6 (P41212 whole entry): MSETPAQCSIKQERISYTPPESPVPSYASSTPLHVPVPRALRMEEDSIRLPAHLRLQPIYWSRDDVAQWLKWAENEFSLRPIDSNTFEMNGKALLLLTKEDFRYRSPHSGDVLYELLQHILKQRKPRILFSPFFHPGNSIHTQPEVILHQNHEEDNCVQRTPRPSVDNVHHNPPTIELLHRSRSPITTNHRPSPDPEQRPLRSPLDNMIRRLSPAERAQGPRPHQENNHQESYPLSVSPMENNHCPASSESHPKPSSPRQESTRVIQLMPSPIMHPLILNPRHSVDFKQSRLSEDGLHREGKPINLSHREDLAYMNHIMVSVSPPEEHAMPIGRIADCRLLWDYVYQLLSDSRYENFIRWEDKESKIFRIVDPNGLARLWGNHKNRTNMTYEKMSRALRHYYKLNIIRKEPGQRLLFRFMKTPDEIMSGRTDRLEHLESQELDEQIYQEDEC
Procedure, shortened: as §1

With ACTGAA the binding signal [1] was 1.19 fold enrichment (6-mer frequency, TF over GST control), the binding signal [2] was 1.19 fold enrichment (6-mer frequency, TF over GST control) and the binding signal [3] was 1.08 fold enrichment (6-mer frequency, TF over GST control). For the same sequence, the binding signal [4] was 1.31 fold enrichment (6-mer frequency, TF over GST control), the binding signal [5] was 1.13 fold enrichment (6-mer frequency, TF over GST control) and the binding signal [6] was 1.16 fold enrichment (6-mer frequency, TF over GST control). The binding signal [7] was 1.05 fold enrichment (6-mer frequency, TF over GST control), the binding signal [8] was 1.37 fold enrichment (6-mer frequency, TF over GST control) and the binding signal [9] was 1.04 fold enrichment (6-mer frequency, TF over GST control). For the same sequence, the binding signal [10] was 1.19 fold enrichment (6-mer frequency, TF over GST control), the binding signal [11] was 1.13 fold enrichment (6-mer frequency, TF over GST control) and the binding signal [12] was 1.1 fold enrichment (6-mer frequency, TF over GST control). For the same sequence, the binding signal [13] was 1.23 fold enrichment (6-mer frequency, TF over GST control), the binding signal [14] was 1.21 fold enrichment (6-mer frequency, TF over GST control) and the binding signal [15] was 1.06 fold enrichment (6-mer frequency, TF over GST control). The binding signal [16] was 1.11 fold enrichment (6-mer frequency, TF over GST control), the binding signal [17] was 1.21 fold enrichment (6-mer frequency, TF over GST control) and the binding signal [18] was 1.17 fold enrichment (6-mer frequency, TF over GST control).
